# Sampled rows, rich in hits. Any-hit rate of the full collection: about 0.9%.
# PPARg SRC-2 ag: agonists of PPARg-SRC-2 recruitment, primary screen, biochemical, HTS | Peroxisome proliferator-activated receptor gamma (Homo sapiens), P37231 | PPARgamma LBD-SRC-2 recruitment | activation, % at 8 µM | 0.34% of 200,000 active; in the data active = activation above about 22%;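 also: 0% = vehicle and 100% = reference agonist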
# Target sequence (P37231 whole entry, looked up, the tested form may be a part): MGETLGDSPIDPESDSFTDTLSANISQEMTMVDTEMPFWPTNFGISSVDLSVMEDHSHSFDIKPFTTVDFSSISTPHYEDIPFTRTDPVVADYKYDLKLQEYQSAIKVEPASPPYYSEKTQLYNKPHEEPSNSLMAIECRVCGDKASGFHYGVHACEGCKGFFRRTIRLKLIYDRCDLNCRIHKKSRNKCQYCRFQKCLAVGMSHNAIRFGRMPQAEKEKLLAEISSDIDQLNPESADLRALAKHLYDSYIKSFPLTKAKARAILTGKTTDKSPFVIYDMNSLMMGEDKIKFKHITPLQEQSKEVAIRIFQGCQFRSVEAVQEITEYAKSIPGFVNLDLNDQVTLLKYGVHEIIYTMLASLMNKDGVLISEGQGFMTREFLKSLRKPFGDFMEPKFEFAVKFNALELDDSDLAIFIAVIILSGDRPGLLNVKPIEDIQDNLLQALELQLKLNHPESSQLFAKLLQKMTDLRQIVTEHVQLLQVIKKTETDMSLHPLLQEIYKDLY
# SRC2 TRFRET art: TR-FRET signal artefacts, primary screen, artefact control for PPARgamma SRC-2 agonist project, biochemical | TR-FRET ratio at 8 µM | TR-FRET artefact counter-screen; active compounds read high | AID 1049, 2008 | 0.4% of 200,000 active
# PPARg SRC1 recr: PPARgamma agonists recruiting SRC-1 coactivator, primary screen, biochemical; Peroxisome proliferator-activated receptor gamma (Homo sapiens), P37231; PPARgamma-SRC-1 coactivator recruitment biochemical assay; activation, % at 8 µM; 0.41% of 200,000 active; in the data active = activation above about 19%;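 also: 0% = DMSO and 100% = reference agonist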
# SRC1 TRFRET art: TR-FRET detection interference compounds, primary screen, artefact control for PPARgamma SRC-1 recruitment agonists, biochemical, TR-FRET emission ratio; TR-FRET detection artefact counter-screen; active compounds read high; TR-FRET ratio at 8 µM; 0.34% of 99,000 active; in the data active = TR-FRET ratio above about 2300
# SRC3 TRFRET art: TR-FRET detection interference compounds, artefact control for PPARgamma SRC-3 recruitment agonists, biochemical, TR-FRET ratio | TR-FRET artefact counter-screen, PPARgamma/SRC-3 format; active compounds read high | TR-FRET ratio at 8 µM | 0.39% of 99,000 active | AID 1048, 2008
# PPARg SRC3 recr: PPARgamma agonists recruiting SRC-3 coactivator, primary screen, biochemical. Peroxisome proliferator-activated receptor gamma (Homo sapiens), P37231. biochemical PPARgamma/SRC-3 coactivator recruitment assay. activation, % at 8 µM. 0.26% of 200,000 active. AID 731, 2007; in the data active = activation above about 23%;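 also: 0% = DMSO and 100% = reference agonist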
# The depositor's hits bear a star; x = not tested or not shown; + = active, no number. Rule as the data show it, unless noted: active = TR-FRET ratio above about 2000; inactive = the rest.
SMILES,PPARg SRC-2 ag,SRC2 TRFRET art,PPARg SRC1 recr,SRC1 TRFRET art,SRC3 TRFRET art,PPARg SRC3 recr
Cc1n[nH]c(C)c1S(=O)(=O)N(CC(=O)Nc1ccc2c(c1)OCCO2)c1ccc(C(C)C)cc1,23.8*,1632,7.0,x,x,0.4
CN(C)c1nnnn1-c1ccc(Oc2ncc(C(F)(F)F)cc2Cl)cc1,10.7,1727,11.6,1788,1645,6.0
O=C(COC(=O)CCN1C(=O)c2cccc([N+](=O)[O-])c2C1=O)NCc1ccccc1,3.9,1993*,3.6,1745,1749,1.0
COCCCNC(=O)C1CCC(CNS(=O)(=O)c2ccc(C)cc2)CC1 (stereo not given),-1.5,1783,-2.4,2062,1404,-1.8
Cc1ccccc1C(=O)OCCN(C)Cc1ccccc1,-3.0,1662,3.0,1981,1691,-0.1
O=S(=O)(Nc1cccc(C(F)(F)F)c1)c1cnc[nH]1,34.9*,1811,4.9,1838,1615,0.8
CN(C)N=C1c2cc(S(=O)(=O)N3CCOCC3)ccc2-c2ccc(S(=O)(=O)N3CCOCC3)cc21,0.3,1605,-1.4,1845,1466,0.2
CC(C)(C)NC(=O)CSc1nc2[nH]ncc2c(=O)[nH]1,-1.9,1495,4.6,1841,1548,-0.5
COC(=O)c1ccc(N2C(=O)C3CC(C)=C(C)CC3C2=O)cc1 (stereo not given),1.7,1557,15.3,1678,1782,5.9
Cc1cc(N2C(=O)C(O)=C(C(=O)c3cccs3)C2c2cccc(O)c2)no1 (stereo not given),6.0,1443,-2.2,x,x,-4.5
CCOC(=O)Cc1csc(NC(=O)COc2cc(C)cc(C)c2)n1,-1.3,1515,-3.1,1610,1456,-1.3
COc1cc2c(=O)n(CCCC(=O)NCC3CCCO3)c(=O)n(CC(=O)c3ccc(F)cc3)c2cc1OC (stereo not given),-3.9,1705,7.5,1714,1680,10.0
Cc1ccc(-c2nc3ccccc3c(=O)n2CCCN2CCOCC2)cc1,7.8,1786,13.3,x,x,8.6
CCS(=O)(=O)N1CCN(C2CCC(c3ccccc3)CC2)CC1 (stereo not given),2.5,1733,20.2*,x,x,2.6
O=C(N/N=C/c1ccco1)c1ccc(NC(=O)c2ccccc2Cl)cc1,6.7,1979*,13.1,2163,1694,3.4
CC(C)C(=O)NC(=S)Nc1ccc(S(=O)(=O)Nc2nccs2)cc1,8.6,1735,4.3,2318*,1730,4.5
CCCC1CCC(C(=O)Nn2c(C)nc3ccccc3c2=O)CC1 (stereo not given),-3.2,1484,4.9,x,x,2.8
O=c1c2ccccc2nc(-c2ccccc2)n1CCCN1CCOCC1,1.9,1680,18.8*,x,x,5.4
NC(N)=Nc1nc(CSCC/C(N)=N/S(N)(=O)=O)cs1,6.9,1766,21.6*,1933,1747,6.1
O=c1cc(/N=C/c2coc3c(ccc4ccccc43)c2=O)[nH]c(=S)[nH]1,8.7,1537,11.0,2303,1729,4.6
CC(C)(C)NC(=O)CSc1nnc(-c2ccco2)n1Cc1ccco1,13.0,2029*,4.7,1846,1540,2.8
COc1cccc2sc(N3CCN(c4nc5ccccc5s4)CC3)nc12,3.1,1528,12.3,x,x,30.9*
CCc1c(C)nc2c(Br)cccc2c1SCCC#N,19.4,1953,11.2,2367*,2026,11.6
CCOC(=O)c1ccc(NC(=O)CCc2nc(-c3ccc(Cl)cc3)no2)cc1,0.6,1790,1.9,x,x,-12.3
CCOC(=O)c1c(NC(=O)CSc2nnc(-c3ccc(C)cc3)o2)sc(C(C)=O)c1C,-4.2,1483,8.7,x,x,3.0
SMILES,PPARg SRC-2 ag,SRC2 TRFRET art,PPARg SRC1 recr,SRC1 TRFRET art,SRC3 TRFRET art,PPARg SRC3 recr
COc1ccc(-c2nc(S(=O)(=O)c3ccccc3)c(N3CCOCC3)o2)cc1,6.0,1502,3.8,1614,1343,0.4
COc1ccc(OC)c(-c2csc(NC(=O)c3ccc(OCC4CCCO4)cc3)n2)c1 (stereo not given),-2.1,1749,1.7,1767,2496*,-2.9
CCOC(=O)c1c(NC(=O)Cn2nc(C(F)(F)F)cc2C)sc(C)c1C,2.9,1616,-1.2,2071,1584,-2.2
Clc1ccc(Cl)c2sc(N3CCCC3)nc12,-5.9,1469,2.3,x,x,-3.0
CC(=O)c1c(N2CCN(c3ccc(F)cc3)CC2)nc(=S)n(Cc2ccccc2)c1C,2.5,1479,5.5,1739,2117*,4.3
Cn1c(SCC(=O)Nc2cccc(Br)c2)nnc1-c1cc2ccccc2o1,-6.5,1713,31.2*,x,x,3.9
S=C(c1ccc(-c2cccc(Cl)c2)o1)N1CCCCC1,12.8,1774,-10.3,2350*,1800,8.3
COc1ccc(N2C(=O)c3ccccc3NC2c2ccc(OC)c(CSc3ccccn3)c2)cc1 (stereo not given),21.6,2247*,9.1,x,x,9.9
CN(C)C=Nc1c(C(=O)c2ccccc2)sc2nccc(N(C)C)c12,9.6,1610,-2.0,2016,1650,-0.5
O=C(NCCCCCCNC(=O)c1ccc(Br)s1)c1ccc(Br)s1,4.9,2455*,-9.4,x,x,1.3
CN(Cc1ccc(OC(F)F)cc1)Cc1nc2c(Br)cc(Br)cc2c(=O)[nH]1,9.9,1842,14.4,2212,2068*,6.8
CCN(CC)C(=O)/C(=C\c1cccc([N+](=O)[O-])c1)NC(=O)c1ccco1,-5.2,1513,-5.1,1819,1745,1.5
O=c1oc2ccccc2cc1-c1cn2ccccc2n1,5.0,1565,-7.0,1911,3228*,60.2*
CC1CCN(S(=O)(=O)c2ccc(C(=O)Nc3sccc3C(N)=O)cc2)CC1,-2.3,1507,29.3*,x,x,-0.7
Cn1c(N)c(C(=O)c2ccc(Cl)cc2)c(=O)n(C)c1=O,11.5,1575,-1.5,1960,1739,2.8
CCOC(=O)c1cnc2c(C)c(Cl)ccc2c1N1CCOCC1,-0.4,1588,7.2,x,x,40.1*
COc1ccc(C(=O)Nc2cc(C)c3c(=O)oc4ccccc4c3n2)cc1,1.4,1536,23.7*,x,x,-5.4
CN1/C(=C\C(=S)NC(=O)c2ccccc2Cl)C(C)(C)c2ccccc21,-1.6,1473,-3.6,1647,1615,0.0
O=C(CSCc1ccccc1Br)N/N=C/c1ccccc1C(=O)O,-10.2,1539,-4.2,1689,1474,-0.6
CC(C)COC(=O)C(C)Nc1n[nH]c(=S)[nH]c1=O (stereo not given),10.0,1786,8.0,2031,1932,5.0
CCN1/C(=C/C=C/C=C/c2sc3ccccc3[n+]2CC)Sc2ccccc21,540.8*,10856*,447.9*,14504*,13609*,339.4*
O=C(COc1ccccc1)Nc1nc(-c2ccc(S(=O)(=O)N3CCOCC3)cc2)cs1,11.6,2563*,16.4,x,x,19.0
CN(C)S(=O)(=O)c1cccc(NC(=O)c2cc(-c3cccs3)nn2-c2cccc(Cl)c2)c1,8.8,2193*,10.9,2166,2416*,8.5
O=C(O)c1cc(-c2ccco2)nc2ccc(Br)cc12,21.6,2007*,18.1,2318*,2104*,15.5
CC(=O)Nc1ccc(-c2nnn(CC(=O)Nc3ccc4c(c3)OCO4)n2)cc1Cl,-2.8,1561,-4.0,1585,1499,1.8

# Bioassay records from PubChem.
